Laboratory results taken from PubChem BioAssay.

Target: Tumor necrosis factor receptor superfamily member 10B (Homo sapiens) (UniProt O14763)
Assay: viability loss of caspase-8 NB7 cells with TRAIL – with/without TRAIL, luminescence panel, confirmation (AID 651596)
Details: NB7 neuroblastoma + caspase-8, TRAIL sensitization, NB7 Caspase-8, with TRAIL, mean of runs, at 10 µM, stronger effect = higher value

Tumor necrosis factor receptor superfamily member 10B (Homo sapiens), sequence (O14763 whole entry, looked up): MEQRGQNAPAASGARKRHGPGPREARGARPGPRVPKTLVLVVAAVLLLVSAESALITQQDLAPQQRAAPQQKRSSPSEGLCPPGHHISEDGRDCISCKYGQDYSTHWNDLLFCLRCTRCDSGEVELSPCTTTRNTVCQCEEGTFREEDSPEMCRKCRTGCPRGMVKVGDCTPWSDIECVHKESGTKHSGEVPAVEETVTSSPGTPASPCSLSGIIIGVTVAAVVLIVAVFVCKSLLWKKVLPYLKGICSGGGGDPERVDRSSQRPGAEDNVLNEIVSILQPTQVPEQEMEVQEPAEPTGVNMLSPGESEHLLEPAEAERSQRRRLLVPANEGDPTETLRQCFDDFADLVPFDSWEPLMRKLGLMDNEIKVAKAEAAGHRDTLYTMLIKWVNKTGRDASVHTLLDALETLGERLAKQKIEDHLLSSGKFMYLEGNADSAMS

Row | SMILES | activity
1 | O=c1c2c(-c3ccccc3)csc2nc2c3ccccc3c(NCCN3CCOCC3)nn12 | 89.5%
2 | CC(C)c1nnc(NC(=O)c2nc(S(=O)(=O)Cc3ccc(F)cc3)ncc2Cl)s1 | 72.9%
3 | O=C(Cn1ncc(Cl)c(Cl)c1=O)c1ccc2c(c1)OCCO2 | 39.7%
4 | CN(C)S(=O)(=O)c1ccc(-c2cn3ccccc3n2)cc1 | 66.2%
5 | COc1ccc(C(=O)Nc2cc(C)on2)cc1 | 49.3%
6 | C/C(=N\NC(=O)c1ccncc1)c1cccc(NC(=O)c2ccc(C(C)(C)C)cc2)c1 | 85.5%
7 | Cc1ccc(N=Cc2c(C)[nH]n(-c3nc4ccccc4[nH]3)c2=O)cc1 | 88.6%
8 | CCc1ccc(C(=O)Nc2cc(C)ccc2F)s1 | -9.2%
9 | CCc1ccc(C(=O)Nc2nnn(CC)n2)cc1 | 73.6%
10 | CCCCCc1c(-c2ccc(OC)c(OC)c2)ncn1CCc1ccccc1OC | 22.7%
11 | Cc1ccc(OCCSCc2nnc(NC(=O)Nc3cccc(Cl)c3)s2)cc1 | 36.6%
12 | Cc1cc(C)c2c(c1)/C(=C/C(=O)c1ccc(Br)s1)C(=O)N2 | 91.8%
13 | Cc1ccc(C(=O)O/N=C(\N)c2ccc(Br)cc2)cc1C | 82.5%
14 | O=C(Nc1ccc(N2CCOCC2)c(F)c1)c1cccs1 | 48.5%
15 | Cc1ccc(NC(=O)c2ccc3c(c2)OCCO3)nc1 | 76.8%
16 | CCCCCCc1cc2cc(C(=O)Nc3ccc(OC)cc3)c(=O)oc2cc1O | 36%
17 | Cc1ccc2nc(-c3ccc(N)cc3)sc2c1 | 83.2%
18 | O=C(CC(Nc1ccc(F)cc1)C(=O)O)c1ccccc1 (stereo not given) | 63.3%
19 | CCOc1ccc(-c2c(C#N)c(N)nc3c2c(=O)n(C)c(=O)n3C)cc1OC | -4.4%
20 | CCCCN(CC)CCCNC(=O)C1c2ccccc2C(=O)N(C)C1c1cn(C)c2ccccc12 (stereo not given) | 71.8%
21 | NC(=O)c1ccccc1NC(=O)/C=C/c1ccccc1 | 67.8%

Tested on: not listed separately
Assay: as above
Details: NB7 neuroblastoma + caspase-8, without TRAIL, NB7 Caspase-8, without TRAIL, mean of runs, at 10 µM

Row | SMILES | activity
22 | Cc1ccn2cc(-c3cccc(NC(=O)CCC(=O)O)c3)nc2c1 | 60.1%
23 | O=C(CCl)N1CCN(S(=O)(=O)c2ccc3ccccc3c2)CC1 | 64.7%
24 | O=c1c2[nH]c3ccc(F)cc3c2ncn1C1CCCCC1 | 49.5%
25 | Cc1ccc(NC(=S)c2nc3ccccc3[nH]2)cc1 | 69.7%
26 | Cc1cc(C(=O)Nc2sc3c(c2C#N)CCCC3)no1 | 52.5%
27 | CCC(=O)Nc1cc2nn(-c3ccccc3)nc2cc1Cl | 65.9%
28 | N#Cc1c(C#N)c(SSc2c(C#N)c(C#N)c(N)n2-c2ccccc2)n(-c2ccccc2)c1N | 72.1%
29 | Cc1cc(C)cc(NC(=O)/C(C#N)=C/c2cn(CC(=O)NCc3ccco3)c3ccccc23)c1 | 77.7%
30 | Cc1nc(-c2ccc(C(=O)Nc3cccc(F)c3)cc2)cs1 | 73.5%
31 | O=C(/C=C/Nc1ccccc1F)c1ccc(Br)cc1 | 59.5%
32 | Cc1cccc2sc(NNC(=O)c3ccc(S(=O)(=O)N4CC(C)CC(C)C4)cc3)nc12 (stereo not given) | 49.8%
33 | O=C(Nc1ccc(Cl)cc1)/C(=C/c1cccc(O)c1)c1nc2ccccc2s1 | 98.1%
34 | O=Nc1c2cc(-c3ccccc3)[nH]nc-2c2ccccc12 | 78.7%
35 | CCOC(=O)CSc1nc(-c2ccncc2)ccc1C#N | 55.1%
36 | O=C(Cn1ncc(Cl)c(Cl)c1=O)NC(=O)NC1CCCCC1 | 99.3%
37 | CN(CCO)c1cc(Sc2nc3ccccc3s2)c2nonc2c1[N+](=O)[O-] | 91.7%
38 | COc1ccc(C(=O)Nc2cccc(/C=C/c3nc4ccccc4c(=O)[nH]3)c2)cc1 | 60.9%
39 | O=C(Nc1ccc2nc(-c3ccco3)[nH]c2c1)c1cccs1 | 80.6%
40 | O=c1c2c(-c3ccccc3)csc2nc2c3ccccc3c(NCCN3CCOCC3)nn12 | 90.1%
41 | CC(C)c1nnc(NC(=O)c2nc(S(=O)(=O)Cc3ccc(F)cc3)ncc2Cl)s1 | 41.8%

Row | SMILES | activity
42 | O=C(Cn1ncc(Cl)c(Cl)c1=O)c1ccc2c(c1)OCCO2 | 76%
43 | CN(C)S(=O)(=O)c1ccc(-c2cn3ccccc3n2)cc1 | 73.5%
44 | COc1ccc(C(=O)Nc2cc(C)on2)cc1 | 38.6%
45 | C/C(=N\NC(=O)c1ccncc1)c1cccc(NC(=O)c2ccc(C(C)(C)C)cc2)c1 | 81.6%
46 | Cc1ccc(N=Cc2c(C)[nH]n(-c3nc4ccccc4[nH]3)c2=O)cc1 | 88.8%
47 | CCc1ccc(C(=O)Nc2cc(C)ccc2F)s1 | 27.4%
48 | CCc1ccc(C(=O)Nc2nnn(CC)n2)cc1 | 75.5%
49 | CCCCCc1c(-c2ccc(OC)c(OC)c2)ncn1CCc1ccccc1OC | 30.2%
50 | Cc1ccc(OCCSCc2nnc(NC(=O)Nc3cccc(Cl)c3)s2)cc1 | 43.7%
51 | Cc1cc(C)c2c(c1)/C(=C/C(=O)c1ccc(Br)s1)C(=O)N2 | 98%
52 | Cc1ccc(C(=O)O/N=C(\N)c2ccc(Br)cc2)cc1C | 88.2%
53 | O=C(Nc1ccc(N2CCOCC2)c(F)c1)c1cccs1 | 63.3%
54 | Cc1ccc(NC(=O)c2ccc3c(c2)OCCO3)nc1 | 77.2%
55 | CCCCCCc1cc2cc(C(=O)Nc3ccc(OC)cc3)c(=O)oc2cc1O | 32.5%
56 | Cc1ccc2nc(-c3ccc(N)cc3)sc2c1 | 81.8%
57 | O=C(CC(Nc1ccc(F)cc1)C(=O)O)c1ccccc1 (stereo not given) | 53.1%
58 | CCOc1ccc(-c2c(C#N)c(N)nc3c2c(=O)n(C)c(=O)n3C)cc1OC | -21.2%
59 | CCCCN(CC)CCCNC(=O)C1c2ccccc2C(=O)N(C)C1c1cn(C)c2ccccc12 (stereo not given) | 69.7%
60 | NC(=O)c1ccccc1NC(=O)/C=C/c1ccccc1 | 70.7%
